ANO1 activ: mouse TMEM16A channel activation, primary screen; Q8BHY3; HEK293 TMEM16A/YFP-H148Q/I152L, iodide quench fluorescence; active compounds read low; B-score at 10 µM; 340,000 compounds, 0.3% hits; AID 623877;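 active = fluorescence-ratio B-score plate-corrected deviation score at least 3 library SD below zero, with starting fluorescence score within 5 deviations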;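 also: channel opened by trigger with iodide after compound preincubation; score built on the fluorescence ratio of max minus min over baseline; more negative score means more quench and so TMEM16A activation or potentiation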
TMEM16A inh: inhibitors of mouse TMEM16A calcium-activated chloride channel | HEK293 TMEM16A/YFP iodide influx fluorescence, ionomycin | normalized B-score (activity score, 25-100; higher = stronger inhibition) at 10 µM | 310,000 compounds, 1.2% hits;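 active = ratio plate-corrected score three or more library SD toward inhibition, starting fluorescence score within five deviations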;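 also: score derived from kinetic fluorescence span divided by baseline fluorescence per well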
NTR1 ag: NTR1 (human) agonism; NTR1-U2OS beta-arrestin-GFP spot imaging, agonist mode; activation, % at 20 µM; 330,000 compounds, 0.17% hits; P30989; AID 493036;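 active = activation at or above 40% of the spot to cytoplasm intensity ratio, with at least 20 cells analyzed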;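 also: 0% = DMSO without peptide and 100% = 100 nM NTR1 peptide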
MEKK2 mut-MEK5: signal of MEK5 binding to mutant human MEKK2 PB1 domain | AID 1530 | bead flow cytometry, Alexa488-MEK5 binding to MEKK2 mutant | 290,000 compounds, 0.35% hits | percent response, % at 10 µM; in the data active = percent response above about 24%, passing the limit was not always enough
MEKK3 PB1 HTS: MEKK3-MEK5 PB1 interaction, increase or decrease. Q99759. 290,000 compounds, 1.4% hits. AID 1529. binding response (% of control), % at 10 µM. bead-based flow cytometry, Alexa488-MEK5 binding to MEKK3; actives lie on both sides; 0 = blocked by unlabeled MEK5, 100 = vehicle;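 active = binding response more than 3 SD above or below the average of its plate-row segment, actives on both sides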;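 also: Alexa488 bead fluorescence after subtracting the streptavidin-only scavenger bead signal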
Target sequence (Q99759 whole entry, looked up): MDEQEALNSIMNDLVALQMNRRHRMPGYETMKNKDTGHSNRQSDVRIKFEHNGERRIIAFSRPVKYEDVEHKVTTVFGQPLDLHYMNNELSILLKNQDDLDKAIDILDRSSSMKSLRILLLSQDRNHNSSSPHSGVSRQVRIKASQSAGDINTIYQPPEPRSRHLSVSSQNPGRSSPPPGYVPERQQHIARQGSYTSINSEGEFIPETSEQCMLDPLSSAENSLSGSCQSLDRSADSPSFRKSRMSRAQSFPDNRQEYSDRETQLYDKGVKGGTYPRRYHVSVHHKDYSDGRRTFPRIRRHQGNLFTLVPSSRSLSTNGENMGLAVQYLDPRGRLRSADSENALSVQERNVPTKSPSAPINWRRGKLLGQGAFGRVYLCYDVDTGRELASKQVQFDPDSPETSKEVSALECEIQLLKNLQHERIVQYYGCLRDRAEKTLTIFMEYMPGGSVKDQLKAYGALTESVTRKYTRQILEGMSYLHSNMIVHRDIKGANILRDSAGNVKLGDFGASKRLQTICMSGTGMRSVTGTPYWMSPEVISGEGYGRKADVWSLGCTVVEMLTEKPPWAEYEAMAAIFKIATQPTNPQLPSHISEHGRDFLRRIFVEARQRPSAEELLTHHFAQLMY
MEKK2wt PB1 HTS: raises or lowers MEK5 binding to wildtype human MEKK2 PB1 domain; 290,000 compounds, 1.1% hits; binding response (% of control), % at 10 µM; AID 1531; Q9Y2U5; bead flow cytometry, Alexa488-MEK5 binding to MEKK2 WT; actives lie on both sides; in the data active = binding response below about 67% or above about 130%
TMEM16A reconf: TMEM16A (mouse) chloride channel inhibition, re-confirmation; shares compounds with TMEM16A inh; HEK293 TMEM16A/YFP-H148Q, iodide quench fluorescence; ionomycin added to raise cell calcium; inhibition, % at 10 µM; 2,300 compounds, 39% hits; AID 652189;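 active = mean duplicate percent inhibition, scaled so buffer wells are 0 and the reference blocker 100, over three buffer SD above buffer mean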
TMEM16A Ca cntr: calcium mobilization counter-screen hit for TMEM16A inhibitor series; shares compounds with TMEM16A inh; TMEM16A/YFP HEK293, Fluo4 calcium mobilization; calcium response (% of ionomycin), % at 10 µM; 2,300 compounds, 2% hits; AID 652231;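 active = duplicate-averaged calcium signal over 20% of the ionomycin maximum, relative to buffer baseline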;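 also: each well's signal is peak minus trough fluorescence divided by its pre-addition baseline; 0% = buffer wells and 100% = ionomycin wells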
Parental YFP cnt: counter-screen for TMEM16A inhibitors: effect in parental YFP-HEK293 cells. shares compounds with TMEM16A inh. iodide YFP quench, ionomycin. YFP ratio F(max-min)/F0 at 10 µM. 2,300 tested, under 10 active. AID 652233;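 active = yellow fluorescent protein signal ratio exceeding the buffer control mean by over 5 SD of those controls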;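 also: ratio is mean of duplicate wells from kinetic YFP trace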
ClC-1 rat inh: blocks the rat ClC-1 voltage-dependent chloride channel; shares compounds with TMEM16A inh; CHO ClC-1-YFP, iodide influx fluorescence quench; iodide control reads 0, buffer control 100; ratio percent, % at 10 µM; 2,300 tested, under 10 active; AID 652236;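 active = duplicate-mean ratio percent above the mean of iodide-only control wells, which defines zero, plus 5 of their SD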;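 also: higher percent means stronger block of ClC-1 iodide influx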
Active calls of the source: *; i = inactive; . = not tested or not shown. The list is not random: actives were taken first. Their share in the collection is about 3.4%.

SMILES	ANO1 activ	TMEM16A inh	NTR1 ag	MEKK2 mut-MEK5	MEKK3 PB1 HTS	MEKK2wt PB1 HTS	TMEM16A reconf	TMEM16A Ca cntr	Parental YFP cnt	ClC-1 rat inh
CNC(=O)Cn1nc(-c2ccc(C)cc2)c2ccccc2c1=O	i	i	0	1	97	99	.	.	.	.
Cc1ccc(NC(=O)CNc2cccc(S(=O)(=O)N3CCCCC3)c2)cc1F	i	25*	2	.	.	.	i	i	-0.88	-8
COC(=O)c1ccc(N2NC(=O)/C(=C/c3cc(OC)c(O)c(OC)c3)C2=O)cc1	i	i	3	6	105	104	i	i	-0.75	-34
CCN(CC)CCn1c(NCc2ccco2)nc2ccccc21	i	i	2	-1	85	101	.	.	.	.
CCOC(=O)N1CCN(Cc2nc(-c3cccc(C)c3)no2)CC1	i	100*	0	2	98	99	i	i	-1.1	-14
O=C1CC(O)(C(F)(F)F)Oc2c1ccc1ccccc21 (stereo unspecified)	i	100*	1	8	108	106	54%*	38%*	-1.1	-24
CC(OC(=O)Cn1c(C(F)(F)F)nc2ccccc21)C(=O)N1CCCc2ccccc21 (stereo unspecified)	i	100*	1	1	101	104	i	i	-1.3	0
CC(Oc1cccc(Cl)c1)C(=O)Nc1ccc(N2CCOCC2)cc1N1CCOCC1 (stereo unspecified)	i	25*	3	.	.	.	i	i	-1	-8
CC(O)CNc1ccc(-c2nn(C)c(=O)c3ccccc23)cc1[N+](=O)[O-] (stereo unspecified)	i	i	1	7	103	101	.	.	.	.
CCN(CC)c1ccc(/C=C2/C(=O)ON=C2C)cc1	i	i	11	13	88	122	.	.	.	.
O=C(CNC(=O)COc1ccccc1)NCc1cccnc1	i	i	1	-2	98	97	.	.	.	.
CSCC[C@H](NS(=O)(=O)c1ccc(C)cc1)C(=O)N1CCC(C(=O)N[C@@H](Cc2ccc(O)cc2)C(=O)O)CC1	i	i	1	-1	99	102	.	.	.	.
Cc1ccc(C(=O)N2CCN(c3ncccn3)CC2)cc1	i	i	0	-5	100	98	.	.	.	.
CCn1cnc2cc(NCc3ccc(C)cc3)ccc21	i	i	1	6	104	104	.	.	.	.
Cc1ccc(S(=O)(=O)/N=C2\C=C(Nc3cccc(C(=O)O)c3)C(=O)c3ccccc32)c(C)c1	i	i	5	1	95	95	.	.	.	.
CCCN(CCC)S(=O)(=O)c1ccc(C(=O)N2CCCc3ccccc32)cc1	i	100*	2	1	108	105	i	i	-1	-12
CCc1cc(C(=O)COc2ccccc2F)c(O)cc1O	i	100*	-3	-3	98	93	47%*	i	-1.1	-12
Cn1cc(/C=N\NC(=O)C2COc3ccccc3O2)c2ccccc21 (stereo unspecified)	.	i	4	4	109	108	.	.	.	.
O=C(c1cc2nc(-c3ccc(F)cc3)cc(C(F)(F)F)n2n1)N1CCCCC1c1cccnc1 (stereo unspecified)	i	100*	6	0	113	102	22%*	i	-1	-19
O=C(OCc1ccc(Cl)cc1)c1ccccc1C(=O)c1ccccc1	i	100*	4	-2	102	100	i	i	-1.3	-4

Screening results from PubChem.
